Screen size: about 69,000 compounds; about 8,600 (12%) showed an effect of 50% or more. The list comes from a sample in which strong results are over-represented; it also holds similar structures and randomly drawn compounds.
Test system: Plasmodium berghei
Experiment: Screen against P. berghei liver stage (PbLuc), transformed with Luciferase, at 10uM
Type: functional, HepG2
Settings: tested at 10 uM

| SMILES | INHIBITION [%] |
| --- | --- |
| O=C(C1CCCCC1)N1CCC2(COc3ncccc3S(=O)(=O)N2)C1 (centres undefined) | 50.7 |
| Cc1ccc(CN2CCO[C@H]3[C@@H](OCc4cccnc4)CC[C@@H]32)o1 | 15.6 |
| CCc1ncc(CN[C@@H]2CCCN(C(C)=O)[C@H]2c2ccc(C)s2)cn1 | 23.2 |
| COc1cnc(N2CCN(C)CC2)nc1-c1ccnn1C | 20.8 |
| COC(=O)COn1c(SC(C)C)nc2ccccc2c1=O | 28.3 |
| Cc1[nH]nc(CCC(=O)NCC2CCN(C3CCCCC3)C2)c1C (centres undefined) | -57.5 |
| CC(NC(=O)c1ccc(CS(C)(=O)=O)o1)c1ccc(F)c(F)c1 (centres undefined) | 12.3 |
| CNC(=O)[C@H]1C[C@@H]2CN(S(=O)(=O)c3ccc(C)c(F)c3)C[C@@H]2N1C | 0.542 |
| COCC1c2nnn(CC3CC3)c2CCN1C(=O)c1sccc1C (centres undefined) | 72.3 |
| Cc1nc(CN2CCC23CCN(C(=O)c2ccncc2)CC3)cs1 | 12.7 |
| Cn1ncc2c(=O)[nH]c(CN3CCCC3c3cccc(F)c3)nc21 (centres undefined) | -29.9 |
| Cc1cc(CN(Cc2cccs2)CC2CCCO2)on1 (centres undefined) | 19.4 |
| Cc1cc(C)nc(NCCC(=O)NCCn2ccc3ccccc32)n1 | 41.5 |
| CN(C)CCn1ccnc1C1CCN(c2cc(N)nc(N)n2)CC1 | 50.5 |
| CCN(C1CCN(c2cccc(F)c2C(C)=O)CC1)S(C)(=O)=O | 20.4 |
| CCc1cc(NCC(O)CN2CCCCC2)n2ncnc2n1 (centres undefined) | -0.79 |
| CSCCC(=O)N1C[C@H](Nc2ccnc(C)n2)[C@@H](C(C)C)C1 | -15.5 |
| c1coc(CN2CCC3(CC2)COCCN(CCN2CCCC2)C3)c1 | 0.923 |
| Cc1n[nH]c(C)c1-c1c(C#N)c(N)nc2c1CCc1[nH]ccc1-2 | 39.7 |
| CN(C)S(=O)(=O)N1CCC2(COCc3cnc(-c4cccnc4)nc32)C1 (centres undefined) | 59.3 |
| Cc1nc2sc(C(=O)N3CCNC(=O)C3)c(C)c2c(=O)[nH]1 | -4.35 |
| O=C(Cc1ccncc1)N1C[C@H]2CC[C@@H](C1)N(Cc1ccccc1)C2=O | 63.7 |
| CCCS(=O)(=O)N1CC(=O)N(Cc2ccccc2OC)CC(O)C1 (centres undefined) | 41.1 |
| C=C(C)COc1ccc(C(CC(=O)OC)c2oc(C)cc(=O)c2O)cc1 (centres undefined) | -24.7 |
| Cc1nc(CN2C[C@@H](NS(=O)(=O)N(C)C)[C@H](C(C)C)C2)cs1 | 38.3 |
| Cc1c(CCC(=O)Nc2ccc(Cl)cn2)cnn1C | -23.4 |
| CCc1nnc2n1CCN(C(=O)c1cc3cc(C)ccc3[nH]1)C2 | 10 |

| SMILES | INHIBITION [%] |
| --- | --- |
| COCCNC(=O)[C@@H]1CN(c2ncccn2)C[C@H]2OCC[C@H]21 | 43.9 |
| COc1ccc(C(=O)N(C)Cc2ncc(C)c(OC)c2C)c(OC)c1 | 1.11 |
| CNc1ncc(CN2CCCC2c2[nH]ncc2C(=O)N(C)C)cn1 (centres undefined) | 20.2 |
| CCO[C@@H]1CC[C@H]2[C@H]1OCCN2Cc1ccoc1 | 35.8 |
| CCS(=O)(=O)N1Cc2[nH]nc(COCc3cccnc3)c2C1 | 58.3 |
| CCc1noc(C(C)N(C)CC(=O)Nc2ccc(C)cc2)n1 (centres undefined) | 27.6 |
| O=c1[nH]c(N2CCCCC2)nc2nccc(-c3ccc4c(c3)OCO4)c12 | -5.59 |
| Cc1cc(N2CCC(c3ncc[nH]3)CC2)c2ccccc2n1 | 41.6 |
| Cn1ccnc1C(=O)NCc1cnc2n1CCN(CC1CC1)CC2 | -24.1 |
| CC(C)(C)NC(=O)Cn1c(=O)n(Cc2ccco2)c2ncccc21 | 61.9 |
| CN1CC(=O)N(c2cccc(F)c2)CC12CCN(S(C)(=O)=O)C2 (centres undefined) | -5.12 |
| O=C(C1=CCCC1)N1CCC[C@]2(C[C@@H](OCc3ccncc3)CO2)C1 | -9.67 |
| CNc1ncc(-c2ccnn2C2CCN(C(C)=O)CC2)cn1 | 42.6 |
| COc1cc(CNC(C)c2cccc(Cl)c2)cc(OC)c1OC (centres undefined) | 63.7 |
| Cc1csc(NC(=O)CN2CCc3c(nc(C4CC4)n3C)C2)n1 | 67.4 |
| CC(C)=CCN1C[C@@H]2CC[C@H]1CN(Cc1cc(=O)[nH]c(=O)[nH]1)C2 | 39 |
| Cn1c(N2CCOCC2)nc2cc(C(=O)N3CCC(O)(CO)C3)ccc21 (centres undefined) | 44.7 |
| CCc1cnc(C)nc1NCc1cnc2c(c1)CCC2 | 46.4 |
| Cn1ccc(C2CCCCN2C(=O)c2cccc(Cn3cccn3)c2)n1 (centres undefined) | 15 |
| COc1cc2cc(C(=O)NCC(=O)O)n(C)c2c(OC)c1OC | 57.3 |
| c1ccc(COc2ccccc2CNC2CCc3ncnn3C2)cc1 (centres undefined) | 26.9 |
| CCCc1n[nH]c(C2CN(C(=O)c3cccnc3N(C)C)CCO2)n1 (centres undefined) | 16.9 |
| CCC(N)c1ccccc1OCC(=O)N1CCCC1 (centres undefined) | -42.3 |
| Fc1cnc(NCC2Cn3nnc(-c4ccccc4)c3CO2)nc1 (centres undefined) | 50.9 |
| O=C(NCCCNc1ccc(C(F)(F)F)cn1)c1ccccc1 | 10.65 |
| O=S(=O)(N1CCCCCC1)N1CCc2sccc2C1 | 20.8 |
| CCc1ccc(NC(=O)C2CCN(C(=O)COC)CC2)cc1 | 39.3 |

From ChEMBL document CHEMBL4513216, “Probing the Open Global Health Chemical Diversity Library for Multistage-Active Starting Points for Next-Generation Antimalarials” (ACS Infect Dis, 2020)
